Records with an inconclusive call do not appear. Active and inactive are the calls of the source. Calls follow the shape of the dose curve; as a rule, active = well fitted inhibition curve with a large enough effect; inconclusive = small, poorly fitted or top-dose-only effect; inactive = flat fitted curve, though single readings scatter. Where a SMILES comes first, the peptide text is derived from it. The star is where a group is joined. Hexanoyl = CCCCCC(=O)*
Experiments:
Experiment in all cases: Cytotoxic Profiling of Annotated Libraries Using Quantitative High-Throughput Screening (AID 1296008); also: nearly all actives have a fitted effect of over 60% in size
Conditions in all cases: Five cell lines viability, CellTiter-Glo ATP luminescence, 48-72 h; max response: hits give low values
[1] = tested on: CRL-7250
Method in brief: (§1)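 Cells exposed to compounds for 48 or 72 hr at 37 degrees Celsius. Viability read as ATP-coupled luminescence with CellTiter-Glo after 10 min at room temperature.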

[2] = tested on: HEK293
Method in brief: as §1

[3] = tested on: HaCat
Method in brief: as §1

[4] = tested on: KB-3-1
Method in brief: as §1

[5] = tested on: NIH3T3
Method in brief: as §1

Measured: max response
% is scaled to controls: 0 for no effect and ±100 for the full control effect.

COc1ccc([C@H]2OC[C@H]3[C@@H]2CO[C@@H]3c2ccc(O[C@@H]3O[C@H](CO)C(O)[C@H](O)[C@H]3O)c(OC)c2)cc1OC (stereo not given in full)
inactive: [1] -2.87% | [2] 1.89% | [3] -9.63% | [4] -3.78% | [5]

CC(=O)c1ccc(O[C@@H]2OC[C@@H](O)[C@H](O)[C@H]2O[C@]2(CO)O[C@H](CO)[C@@H](O)[C@@H]2O)c(O)c1
inactive: [1] | [2] 2.18% | [3] | [4] | [5]

C=C(C)[C@@H]1CC[C@]2(C)CC[C@]3(C)C(CCC4[C@@]5(C)CC[C@H](O)C(C)(C)C5CC[C@]43C)C12 (stereo not given in full)
inactive: [1] | [2] 1.06% | [3] | [4] | [5] 2.33%

Cn1cc(CCn2cnc(-c3cnn(C)c3)c2-c2ccc(C#N)cc2)cn1
inactive: [1] -0.888% | [2] 0.036% | [3] -11.5% | [4] | [5]

CCc1nn(CCO)c(CC)c1Oc1cc(C#N)cc(C#N)c1
inactive: [1] | [2] 2.02% | [3] | [4] | [5] -3.44%

COc1ccc(OC)c(C2C(C#N)=C(N)Oc3n[nH]c(-c4ccc5ccccc5c4)c32)c1 (stereo not given)
inactive: [1] | [2] 0.943% | [3] -8.38% | [4] | [5]

CC1=C2CC(=O)C(C)CC/C=C(\C)CC2(O)OC1=O (stereo not given)
inactive: [1] -4.8% | [2] 0.476% | [3] 2.42% | [4] 3.81% | [5]

O=C(/C=C/c1ccc(O)cc1)O[C@H]1[C@H](OC2CCCCC2O)O[C@H](CO)[C@@H](O)[C@@H]1O (stereo not given in full)
inactive: [1] -2.64% | [2] 2.98% | [3] | [4] 5.56% | [5]

COc1ccccc1Oc1c(NS(=O)(=O)c2ccc(C)cn2)nc(-c2ccncc2)nc1OC
inactive: [1] 3.94% | [2] -4.09% | [3] | [4] | [5] 0.566%

CC(C)=CC[C@H]1O[C@]2(O)C([C@H]3CCC4[C@@]5(C)CC[C@H](O[C@@H]6O[C@H](CO)[C@H](O)[C@H](O[C@@H]7O[C@H](CO)[C@@H](O)[C@H](O)[C@H]7O)[C@H]6O[C@@H]6O[C@@H](C)[C@H](O)[C@@H](O)[C@H]6O)C(C)(C)C5CC[C@@]4(C)[C@]3(C)[C@H]2O)[C@@]1(C)O (stereo not given in full)
inactive: [1] 0.206% | [2] 2.46% | [3] | [4] 9.9% | [5] 0.989%

CC12CC34CC(O)C5C(CO)(CO)CC(=O)CC5(C)C3CC1C2C4 (stereo not given)
inactive: [1] -4.91% | [2] -0.711% | [3] | [4] 0.93% | [5] 2.14%

C[C@@H]1CC[C@]2(C(=O)O[C@@H]3O[C@H](CO[C@@H]4O[C@H](CO)[C@@H](O)[C@H](O)[C@H]4O)[C@@H](O)[C@H](O)[C@H]3O)CC[C@]3(C)C(=CCC4[C@@]5(C)CC[C@H](O)[C@](C)(C(=O)O)C5CC[C@]43C)[C@@H]2[C@]1(C)O (stereo not given in full)
inactive: [1] | [2] 3.94% | [3] | [4] 2.71% | [5] -11.7%

CCC(C)C(=O)OC[C@H]1O[C@H](O[C@H]2O[C@H](CO)[C@@H](O)[C@H](O)[C@H]2O)[C@H](O)[C@@H](O)[C@@H]1O (stereo not given in full)
inactive: [1] | [2] 0.11% | [3] | [4] 6.74% | [5]

COc1cccc(OC)c1-c1cc(C(=O)N[C@@H](CC(C)C)C(=O)O)nn1-c1ccnc2cc(Cl)ccc12
inactive: [1] | [2] -1.22% | [3] | [4] | [5]

C=CC(C)(O)CC/C=C(\C)C(=O)O[C@@H]1[C@@H](O)[C@H](OC(C)(C=C)CC/C=C(\C)C(=O)O)O[C@H](CO)[C@H]1OC(=O)/C(C)=C/CCC(C)(O)C=C (stereo not given in full)
inactive: [1] | [2] -0.372% | [3] -21.2% | [4] | [5]

Cc1ccccc1-c1cc(N2CCN(C)CC2)ncc1N(C)C(=O)C(C)(C)c1cc(C(F)(F)F)cc(C(F)(F)F)c1
inactive: [1] 1.9% | [2] -6.53% | [3] -0.694% | [4] -5.47% | [5]

OC[C@@]1(O)CO[C@H](OC[C@H]2O[C@@H](OC(CCCCc3ccc(O)cc3)CCc3ccc(O)cc3)[C@H](O[C@H]3OC[C@](O)(CO)[C@H]3O)[C@@H](O)[C@@H]2O)[C@@H]1O (stereo not given in full)
inactive: [1] -11.2% | [2] -13.7% | [3] | [4] 2.31% | [5]

C/C=C/C1OC2=C(C(=O)OC2(C)O)C(O)C1O (stereo not given)
inactive: [1] -6.2% | [2] -1.4% | [3] 2.04% | [4] -1.78% | [5]

O=C(COCC(=O)N1CCN(C(c2ccccc2)c2ccccc2)CC1)Nc1ccc(Cl)cc1C(=O)O
inactive: [1] -11.2% | [2] 4.17% | [3] -6.79% | [4] | [5]

CC1C(O)C(O)C2C(C(=O)OCCc3ccc(O)cc3)=COC(O[C@@H]3O[C@H](CO)[C@@H](O)[C@H](O)[C@H]3O)C12 (stereo not given in full)
inactive: [1] | [2] -0.685% | [3] | [4] -9.14% | [5] 2.97%

Fc1cccc(CN(C2=NCCN2)c2c(Cl)cccc2Cl)c1
inactive: [1] -5.57% | [2] -13.5% | [3] 0.445% | [4] 5.56% | [5]

CCCCCC(=O)N1CCC[C@H]1C(=O)N[C@@H](Cc1ccc(O)cc1)C(=O)OC (Hexanoyl-Pro-Tyr-OMe)
inactive: [1] 1.02% | [2] 4.39% | [3] | [4] -0.528% | [5] -4.54%

C[C@]1(OC(=O)/C=C/c2ccccc2)C[C@@H](O)[C@]2(O)C=CO[C@@H](O[C@@H]3O[C@H](CO)[C@@H](O)[C@H](O)[C@H]3O)[C@@H]21
inactive: [1] -4.65% | [2] 3.08% | [3] | [4] 8.76% | [5]

COc1ccc(CC(NC(C)=O)C(=O)O)cc1 (stereo not given)
inactive: [1] 0.775% | [2] -3.66% | [3] | [4] 6.09% | [5] 1.53%

CN1C(=O)N(c2cc(Cl)cc(Cl)c2)C(=O)[C@@]1(C)Cc1ccc(Br)cc1
inactive: [1] -11.1% | [2] -15.8% | [3] -27.7% | [4] 3.14% | [5]

C[C@]1(O)CC[C@@H]2C(C(=O)O)=CO[C@@H](O[C@@H]3O[C@H](CO)[C@@H](O)[C@H](O)[C@H]3O)[C@@H]21
inactive: [1] -9.18% | [2] -5.73% | [3] | [4] 0.108% | [5] 1.11%

CC1(C(=O)O)CCCC2(C)C3CC4C5CC3(CCC12)CC45C (stereo not given)
inactive: [1] -3.47% | [2] 2.22% | [3] | [4] 4.9% | [5] -21.3%

COc1cc(C)c(C(=O)O[C@@H]2[C@H](O)[C@@H](CO)O[C@H]2n2ccc(=O)[nH]c2=O)c(OC)c1
inactive: [1] | [2] 3.08% | [3] | [4] | [5] 2.52%

CCCN(CCN1CCN(c2ccccc2OC)CC1)C1CCc2ncsc2C1 (stereo not given)
inactive: [1] -14.3% | [2] 0.117% | [3] -2.7% | [4] | [5]

CC(C)C1(O)C=C2C(=O)CC3C(C)(C(=O)O)CCCC3(C)C2CC1 (stereo not given)
inactive: [1] 3.97% | [2] 0.541% | [3] | [4] -0.238% | [5]

O=C(O)Cc1cn([C@@H]2OC[C@@H](O[C@@H]3O[C@H](CO)[C@@H](O)[C@H](O)[C@H]3O)[C@H](O)[C@H]2O[C@@H]2O[C@H](CO)[C@@H](O)[C@H](O)[C@H]2O)c2ccccc12
inactive: [1] -0.703% | [2] 2.5% | [3] | [4] 5.94% | [5]

C/C=C1\[C@H](O[C@@H]2O[C@H](CO)[C@@H](O)[C@H](O)[C@H]2O)OC=C(C(=O)OCCc2ccc(O)cc2)[C@H]1CC(=O)OCCc1ccc(O)cc1
inactive: [1] 0.139% | [2] -2.9% | [3] | [4] -0.75% | [5] -3.77%

C=C1C(O)C(O)C2(CC3C(C)=CCC4C(C)(C(=O)O)CCCC34C)OC2C1O (stereo not given)
inactive: [1] -4.59% | [2] 1.46% | [3] | [4] 2.87% | [5]

CC1=C2C[C@@]3(C)C(CCC[C@@H]3C)C(O)C2(O)OC1=O (stereo not given in full)
inactive: [1] -37.7% | [2] -7.76% | [3] | [4] -14% | [5] -21.1%

COc1ccc(C2(O)c3ccccc3NC(=O)C2OC)cc1 (stereo not given)
inactive: [1] -6.47% | [2] 1.57% | [3] | [4] 5.23% | [5]

C=C1C(=O)OC2CC(COC(=O)C(C)C)=C(C(C)CCCOC(C)=O)[C@@H](OC(C)=O)C12 (stereo not given in full)
inactive: [1] -4.9% | [2] 5% | [3] 4.28% | [4] | [5]

CNC(C)C(=O)NC(C(=O)N1CCCC1C(=O)Nc1cccc2ncccc12)C(C)C (stereo not given)
inactive: [1] | [2] 4.04% | [3] | [4] 2.7% | [5]

CC1=C(CC/C(C)=C/C(=O)O)[C@@]2(C)CCCC(C)(C)C2CC1=O (stereo not given in full)
inactive: [1] -7.55% | [2] -5.92% | [3] | [4] | [5]

C[C@]1(OC(=O)/C=C\c2ccc(O)cc2)C[C@@H](O)[C@]2(O)C=CO[C@@H](O[C@@H]3O[C@H](CO)[C@@H](O)[C@H](O)[C@H]3O)C12 (stereo not given in full)
inactive: [1] -13.5% | [2] -4.97% | [3] -23.9% | [4] | [5]
